This note sets out measurements from PubChem BioAssay AID652067 (The Scripps Research Institute Molecular Screening Center, 2013).

Each structure is given as a SMILES string. Out of some 370,000 compounds screened, about 5,400 (1.5%) were called active. This excerpt belongs to a sample that is enriched for actives. A number with no mark means an inactive call.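 Rule for the calls: active = activation above the mean of all tested compounds plus 3 SD (cut at about 5.5% in these data); inactive = the rest.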

This assay deals with DAF-12 nuclear receptor (Haemonchus contortus). The experiment in a line: hcDAF-12 driven luciferase reporter activation – cell-based, luminescence, HEK293, lit1-tk-luc reporter, primary screen (AID 652067).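 Note: 100% = response to 3 µM Δ7-dafachronic acid high control.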 The conditions noted are these: HEK293 hcDAF-12 lit1-tk-luc reporter, at 6.8 µM, active compounds read high, 0% DMSO, 100% Δ7-dafachronic acid.
Turning to `CCOC(=O)c1cc2ccccc2n1CC(=O)c1ccccc1`, the activation is 1.16%. Turning to `COC(=O)C1=C(C)N(Cc2ccc(C(F)(F)F)cc2)C(=NCc2ccccc2)NC1c1ccccc1C(F)(F)F` (stereo not given), the activation was 0.56%. As for `NS(=O)(=O)c1ccccc1NC(=O)c1c(O)c2ccccc2[nH]c1=O`, the activation was 15.2% (active). For the compound `C/C(Cc1ccccc1)=N\NC(=O)CNC(=O)c1ccc2c(c1)OCCO2`, the activation was -2.46%. `O=C(CNC(=O)c1ccc2ccccc2c1)Nc1ncccc1O`: the activation was 0.18%. For the compound `CC(C)[C@@H](C)/C=C/[C@@H](C)[C@H]1CC[C@@H]2[C@]1(C)CCC1[C@]23C=C[C@]2(C[C@@H](O)CC[C@]12C)N(c1ccc([N+](=O)[O-])cn1)O3` (stereo not given in full), the activation was -0.59%. The value for `O=C(Nc1cc(Cl)cc(Cl)c1)OCCN1CCCC12CCC(c1ccccc1)CC2` (stereo not given) was -0.18%; that for `Cc1ccc(C)c(NC(=O)C(OC(=O)c2ccc(C)s2)c2ccccc2)c1` (stereo not given) was 5.84% (active); that for `CCc1ccccc1NC(=O)CSc1nnc(-c2cccs2)o1` was 2.25%.

In the case of `CCCCc1nc2ccccc2c(NC(=O)CN2CCN(C)CC2)c1CCC`, the activation is 0.46%. For the compound `FC(F)(F)c1cccc(NC(=S)OC2CCC23CCC(c2ccccc2)CC3)c1` (stereo not given), the activation was -0.73%. As for `O=C(Nc1c(Cl)c(C2CC2)nn1-c1ccccc1)C(Cl)(Cl)Cl`, the activation was -0.16%.

For the compound `CC1(C)N=C(N)NC(Nc2ccc(Cl)cc2)=N1`, the activation was 0.62%. Consider `Cc1nc(NC(=O)C(C)(C)C)sc1[N+](=O)[O-]`, for which the activation is -0.38%.

In the case of `CCCCNC(=O)OC(C)CNC(=O)OC` (stereo not given), the activation was -0.33%.

With `C/C(=N\N(C)C)c1ccc(OCCOc2ccc([N+](=O)[O-])cc2)cc1`, the activation is -0.12%.

As for `O=C(CSc1nc2ccccc2nc1N1CCCCC1)N1CCN(S(=O)(=O)c2cccc([N+](=O)[O-])c2)CC1`, the activation was -0.06%. Next, `CCC(c1ccc(NC(=O)OC(C)(C)C)cc1)c1cc(OC)cc(OC)c1` (stereo not given): -1.61%; `N#Cc1nc(N)nc(N(c2ccccc2)c2ccccc2)n1`: -1.6%. Next, `CN1CCN(c2ccc(NC(=O)c3ccc4c(c3)OCCO4)cc2Cl)CC1`: 6.55% (active); `Cc1cc(C(=O)NN=C/C=C/c2ccco2)n[nH]1`: -0.38%; `O=C(Cc1c[nH]c2ccccc12)N/N=C/c1cccc(F)c1`: -2.14%. The value for `COc1cc(NC(=O)COC(=O)CSc2ccc3ccccc3c2)c(C)cc1[N+](=O)[O-]` was 2.93%.

Regarding `COc1cccc(CSc2nnc(-c3cccnc3)n2Cc2ccccc2)c1`, the activation is -1.85%. Turning to `CC(=O)c1ccc(N=C2SCCCN2C(=O)C2CCCCC2)cc1`, the activation was 1.46%. The value for `Cc1c(Cl)cccc1NC(=O)NCCCN1CCCC1=O` was -0.07%. With `CC(=O)OCCN1CCCC12CCC(c1ccccc1)CC2` (stereo not given), the activation was -0.23%. The value for `c1cnc(N2CCN(c3ccc4ccccc4n3)CC2)nc1` was 9.72% (active); that for `CCCCN(C)C(=O)C1CCN(Cc2ccccn2)CC1` was -1.01%. Regarding `Cc1ccc(S(=O)(=O)N(C)C)cc1NC(=O)C(C)OC(=O)c1ccc2ccccc2n1` (stereo not given), the activation was 0.62%.

In the case of `CCOC(=O)[C@@]12CN(C(=O)OC(C)(C)C)CC=C1N(Cc1ccc(OC)cc1)C(=O)[C@H]2CC(=O)NCc1ccc(OC)c(OC)c1`, the activation was -1.83%. As to `Cc1cc(O)c(Sc2ccccc2)c(=O)o1`, the activation was 0.75%. The value for `OC(c1ccccc1)(c1ccccc1)C1CCN(CCCOc2ccc(-c3ccsc3)cc2)CC1` was 0.49%; that for `O=C(C1CCCN1S(=O)(=O)c1ccccc1)N1CCc2ccccc2C1` (stereo not given) was -0.91%. As to `CC(C)C(C#CC1CC1)N(Cc1ccc2c(c1)OCO2)C(N)=NC(=O)/C=C/c1cccc(C(F)(F)F)c1` (stereo not given), the activation was 0.1%.

Regarding `C/C(=N/NC(=O)c1ccc(Br)o1)c1ccc(C)o1`, the activation is 8.8% (active).

Consider `CC(C)c1ccc(/C=C2\NC(=O)NC2=O)cc1`, for which the activation is -2.26%. The value for `O=[N+]([O-])c1ccc2oc(-c3cccc(O)c3)nc2c1` was 15.4% (active); that for `COC(=O)c1cc(C(=O)OC)cc(N2C(=O)CC(N3CCN(c4ccccc4)CC3)C2=O)c1` (stereo not given) was 0.25%; that for `COC(=O)c1c(-c2ccc(OC)cc2)c2c(c3c4ccccc4n(S(=O)(=O)c4ccc(C)cc4)c13)C(=O)N(C)C2` was 1.29%. The value for `Oc1ccc(Cl)cc1/C=N/c1nc2ccccc2[nH]1` was 5.95% (active); that for `C/C(=N\OC(=O)c1ccccc1)c1c(C)nc2cc(C)ccn12` was -1.05%.

Consider `C[C@H](O)[C@@H]1C(=O)N2CCc3c([nH]c4c(-c5ccc6c(c5)OCO6)cccc34)[C@@H]2C[C@@H]1N(C)C(=O)c1ccco1`, for which the activation was 1.47%.

`C=C(C)C#CC(Cc1ccccc1)N(CC1CC1)/C(N)=N/C(=O)OCc1ccccc1` (stereo not given): the activation was -4.1%. Next, `Cc1ccc2nc(-c3ccc(CN4CCC(n5cc(-c6ccccc6)[nH]c5=O)CC4)cc3)c(-c3ccccc3)nc2c1`: -2.64%; `Nc1ncnc2c1ncn2C1OC(CO)CC1O` (stereo not given): -1.72%; `Cc1ccc(-n2c(SCC(=O)Nc3ccc(S(=O)(=O)Nc4nccs4)cc3)nnc2-c2cccnc2)cc1`: -2.17%.

Turning to `Cc1ccc(NC(=O)c2cnc(SCC(=O)NCC3CCCO3)n(C)c2=O)cc1` (stereo not given), the activation was 5.83% (active).

Take `Cc1nc2ccccc2n1CC(O)c1ccccc1` (stereo not given): the activation is 1.55%.

As to `CCOCc1nnc(NC(=O)CCC2CCCCC2)s1`, the activation was -1.11%. For the compound `COC(=O)c1c(NC(=O)COC(=O)[C@@H](NS(=O)(=O)c2ccccc2)C(C)C)sc2c1CCC2`, the activation is 1.86%. `COc1cccc(Nc2nc(N)c([N+](=O)[O-])c(NCc3ccco3)n2)c1`: the activation is -3.76%. Take `Cc1cc(C)c(C=NNc2nc3c([nH]2)c(=O)n(C)c(=O)n3C)c(C)c1`: the activation was 1.11%. The value for `O=C(NCCCc1ccccc1)[C@H](Cc1ccccc1)NC1(C(=O)NCCc2c[nH]c3ccccc23)CCC1` was 1.93%; that for `CCOc1ccc(Oc2c(Cl)cnn(-c3ccc(C)cc3)c2=O)cc1` was -0.82%; that for `O=C(NCc1ccco1)C1CCCN(S(=O)(=O)c2ccc(Cl)s2)C1` (stereo not given) was -2.39%. For the compound `CC(C)CNc1cccc2c1S(=O)(=O)N(Cc1cn(Cc3ccc(Cl)cc3)nn1)Cc1ccccc1O2`, the activation is -0.84%. The value for `CCN1C(=O)N[C@@H]2C[C@H](C(=O)N3CCCC3)[C@H](C)[C@H](c3ccccc3)C[C@@H]21` was 0.19%; that for `C=CCC[C@@H](Cc1ccc(F)cc1)C(=O)OC[C@H](Cc1c[nH]c2ccccc12)NC(=O)[C@@H](CC=C)CC(=O)N(CCO)Cc1ccccc1` was -2.25%; that for `CC(C#N)OC(=O)c1cccnc1SCC(=O)Nc1ccc2c(c1)OCO2` (stereo not given) was 7.41% (active). For the compound `O=C(NC1CCCCN(Cc2cccc(C(F)(F)F)c2)C1=O)c1ccccc1I` (stereo not given), the activation is -2.6%.

With `CC(C)c1ccc(Nc2nnc(SCC(=O)c3nnc(-c4ccccc4)o3)s2)cc1`, the activation is 6.6% (active).

Turning to `O=C(Cc1ccc(Cl)cc1)NC(=S)Nc1ccccc1O`, the activation is -0.62%. Next, `CCOC(=O)C(=O)N(Cc1ccccc1)c1ccccc1C(=O)Nc1cc(OC)ccc1OC`: -1.88%.

Consider `CC(=O)Nc1cccc(C(=O)OCN2C(=O)c3ccccc3C2=O)c1`, for which the activation was 1.25%.

For the compound `Cn1c(=NC(=O)C2CC2)sc2cc(F)cc(F)c21`, the activation is 7.5% (active).

As for `O=C(COc1ccccc1Cl)Nc1ccccc1C(=O)NC1CC1`, the activation is 0.7%.

For `Cc1cc(N=Nc2ccc3ccccc3c2)ccc1O`, the activation was 9.93% (active). Next, `CCOC(=O)[C@]12CCCCC/C=C\1N(Cc1ccc(OC)cc1)C(=O)[C@H]2CC(=O)NCc1ccc(C)o1`: -1.63%; `CN(CCO)c1ccc(/C=N/Nc2nncc3ccccc23)cc1`: 5.57%; `CCN1CCN(C(=O)C2(NC(=O)Nc3cccc(F)c3)CCCCC2)CC1`: -1.58%. With `Cc1nc2ccccc2nc(C)c1=NOCc1ccc(Cl)cc1Cl`, the activation was 6.04% (active).

In the case of `O=C(c1ccccc1)c1ccc(-c2ccccc2C(=O)NC2CCCCN(Cc3ccc(Cl)cc3)C2=O)cc1` (stereo not given), the activation was -0.91%. Take `Cc1c(Br)c([N+](=O)[O-])nn1CC(=O)N1CCN(Cc2ccccc2)CC1`: the activation was -0.25%. Next, `Cc1c(C=O)c2ccccc2n1CC(=O)O`: 9.3% (active); `O=C(N=C1SC2CS(=O)(=O)CC2N1c1cc(Cl)ccc1Cl)C1CC1` (stereo not given): -1%. As to `Cc1cccc(-n2c(O)c(C=Nc3ccccc3N)c(=O)[nH]c2=O)c1`, the activation is 6.08% (active).

Regarding `CC(C)(C)C(c1nc2ccccc2[nH]1)n1c(Cc2csc3ccccc23)nc2ccccc21` (stereo not given), the activation is 6.12% (active). In the case of `COc1ccc(S(=O)(=O)NCCc2cc3ccc(C)c(C)c3[nH]c2=O)cc1`, the activation is -0.62%. For `Cc1ccc(NC(=O)N2c3ccccc3SC2c2ccco2)c(C)c1` (stereo not given), the activation was 0.47%. For `CCN(CC)CCn1c(/N=C/c2cc(Br)ccc2O)nc2ccccc21`, the activation is 6.13% (active). As to `CCOc1ccc(NC(=O)COC(=O)C2CCC(=O)N2)c([N+](=O)[O-])c1` (stereo not given), the activation was 3.85%. In the case of `CC[C@@H](CCC(=O)N(c1ccccc1)c1ccccc1)C1CC1`, the activation was -2.66%. The value for `NC(N)=N/N=C/c1ccc(OCc2ccc(Cl)cc2Cl)cc1` was -1.35%; that for `O=[N+]([O-])c1cc([N+](=O)[O-])c2cccnc2c1O` was 3.46%. With `Cc1ccc(NC(=O)N2CCC(C(=O)NCc3ccc(F)cc3)CC2)cc1`, the activation is -0.76%. Consider `O=C1CC[C@@]23CCCN2C(=O)CCC[C@H]3[C@H]1Cc1ccccc1`, for which the activation was -0.12%. Consider `O=C(CSc1nnc(-c2cccc(Cl)c2)n1Cc1ccco1)Nc1ccc(OCc2ccccc2)cc1`, for which the activation is -3.78%. With `O=C(O)CCCC(=O)Nc1ccccc1-n1ccnc1`, the activation is -1.24%.

Turning to `COc1ccc(Cn2cc(CN3[C@@H](CC(C)C)COc4cc(Br)ccc4S3(=O)=O)nn2)cc1`, the activation was -0.96%.
